# Laboratory results: PubChem BioAssay (EPA / NIEHS)
# The source made the active and inactive calls. The calls were made as follows: active = hit-call score of the fitted dose curve at least 0.9, where 1 is the maximum; inactive = score below 0.9.
# Legend:
# [1] = CEETOX_H295R_PROG: CeeTox H295R High-throughput Steroidogenesis Assay for Progesterone (PROG) (AID 2283442); conditions: actives raise or lower the signal;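 as to AC50: human H295R adrenal cells primed with 10 µM forskolin before dosing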
# Method in brief: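 H295R adrenal cells prestimulated 48 h with 10 uM forskolin, then exposed 48 h to test chemical in 0.1% DMSO. Progesterone in medium quantified by HPLC-MS/MS after MTBE extraction; viability checked by MTT in same wells.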
# [2] = read-out: Tumor necrosis factor receptor superfamily member 6 (Homo sapiens) (UniProt P25445); assay: LTEA_HepaRG_FAS: Life Technologies and Expression Analysis (LTEA) Assay for Fas cell surface death receptor (FAS) using HepaRG (AID 2283447); conditions: mRNA level, 48 h; actives raise or lower the signal
# Method in brief: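 Differentiated HepaRG cells in serum-free induction medium were exposed 48 h to 8 half-log concentrations up to 100 uM in 0.5% DMSO, in duplicate. FAS mRNA was measured by qRT-PCR normalised to ACTB, GAPDH and POLR2A; bidirectional fit versus DMSO.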
# [3] = read-out: Fatty acid synthase (Homo sapiens) (UniProt P49327); assay: LTEA_HepaRG_FASN: Life Technologies and Expression Analysis (LTEA) Assay for Fatty Acid Synthase (FASN) using HepaRG (AID 2283448); conditions: mRNA level, 48 h; actives raise or lower the signal
# Method in brief: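 Transcript-level assay: HepaRG liver cells are treated for 48 h across an eight-point range topping at 100 uM, and FASN mRNA, normalized to three housekeeping genes, is compared with DMSO controls in both directions.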
# [4] = read-out: Cyclin Dependent Kinase Inhibitor 1A (CDKN1A), CDKN1A (gene 1026); assay: LTEA_HepaRG_CDKN1A: Life Technologies and Expression Analysis (LTEA) Assay for Cyclin Dependent Kinase Inhibitor 1A (CDKN1A) using HepaRG (AID 2283450); conditions: mRNA level, 48 h; actives raise or lower the signal
# Method in brief: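 Differentiated HepaRG cells in serum-free induction medium, exposed 48 h in duplicate to eight half-log concentrations up to 100 uM in 0.5% DMSO. mRNA measured by TaqMan qRT-PCR, normalized to ACTB, GAPDH, POLR2A; bidirectional fit versus DMSO.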
# [5] = read-out: Cyclin D1 (CCND1), CCND1 (gene 595); assay: LTEA_HepaRG_CCND1: Life Technologies and Expression Analysis (LTEA) Assay for Cyclin D1 (CCND1) using HepaRG (AID 2283451); conditions: mRNA level, 48 h; actives raise or lower the signal
# Method in brief: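 Differentiated HepaRG cells exposed 48 h in serum-free induction medium to eight half-log concentrations from 100 uM top, 0.5% DMSO, duplicates. CCND1 mRNA measured by Fluidigm TaqMan qRT-PCR, normalised to ACTB, GAPDH, POLR2A; bidirectional fit.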
# [6] = read-out: catalase (CAT), CAT (gene 847); assay: LTEA_HepaRG_CAT: Life Technologies and Expression Analysis (LTEA) Assay for catalase (CAT) using HepaRG (AID 2283452); conditions: mRNA level, 48 h; actives raise or lower the signal
# Method in brief: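 HepaRG cells in serum-free induction medium, 0.5% DMSO vehicle, exposed 48 h in duplicate over 8 half-log concentrations from 100 uM. CAT mRNA measured by qRT-PCR, normalized to ACTB, GAPDH, POLR2A; bidirectional fit versus DMSO.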
# [7] = read-out: flavin-containing dimethylaniline monooxygenases 3 (FMO3), FMO3 (gene 2328); assay: LTEA_HepaRG_FMO3: Life Technologies and Expression Analysis (LTEA) Assay for flavin-containing dimethylaniline monooxygenases 3 (FMO3) using HepaRG (AID 2283453); conditions: mRNA level, 48 h; actives raise or lower the signal
# Method in brief: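 HepaRG, 48 h exposure, 8-pt half-log series from 100 uM, 0.5% DMSO vehicle, duplicates; FMO3 transcript by Fluidigm TaqMan qRT-PCR, housekeeping-normalized; gain/loss fit vs DMSO.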
# [8] = read-out: Cytochrome P450 (CYP1A1), CYP1A1 (gene 1543); assay: LTEA_HepaRG_CYP1A1: Life Technologies and Expression Analysis (LTEA) Assay for Cytochrome P450 (CYP1A1) using HepaRG (AID 2283454); conditions: mRNA level, 48 h; actives raise or lower the signal
# Method in brief: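 Differentiated human HepaRG cells, after 48 h plating, exposed in duplicate for 48 h in serum-free induction medium to 8 half-log concentrations up to 100 uM in 0.5% DMSO. CYP1A1 mRNA by qRT-PCR, normalized to ACTB/GAPDH/POLR2A; bidirectional fit versus DMSO.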
# [9] = read-out: CFLAR gene, CFLAR (gene 8837); assay: LTEA_HepaRG_CFLAR: Life Technologies and Expression Analysis (LTEA) Assay for CFLAR gene using HepaRG (AID 2283455); conditions: mRNA level, 48 h; actives raise or lower the signal
# Method in brief: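 Differentiated HepaRG cells in serum-free induction medium were exposed 48 h in duplicate to eight half-log concentrations up to 100 uM in 0.5% DMSO; mRNA measured by TaqMan qRT-PCR, normalized to ACTB, GAPDH, POLR2A; bidirectional fitting versus DMSO.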
# [10] = read-out: Forkhead box O1 (FOXO1), FOXO1 (gene 2308); assay: LTEA_HepaRG_FOXO1: Life Technologies and Expression Analysis (LTEA) Assay for Forkhead box O1 (FOXO1) using HepaRG (AID 2283456); conditions: mRNA level, 48 h; actives raise or lower the signal
# Method in brief: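 Differentiated HepaRG cells, in serum-free induction medium with 0.5% DMSO, exposed 48 h in duplicate to 8-point half-log series from 100 uM. FOXO1 mRNA measured by TaqMan qRT-PCR, normalized to ACTB, GAPDH, POLR2A; bidirectional fit versus DMSO.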
# [11] = read-out: growth arrest and DNA damage 45 (GADD45A), GADD45A (gene 1647); assay: LTEA_HepaRG_GADD45A: Life Technologies and Expression Analysis (LTEA) Assay for growth arrest and DNA damage 45 (GADD45A) using HepaRG (AID 2283458); conditions: mRNA level, 48 h; actives raise or lower the signal
# Method in brief: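 Human HepaRG liver cells are treated in duplicate for 48 h with chemicals in 0.5% DMSO, highest concentration 100 uM. Expression is read by qRT-PCR and analyzed in both directions against vehicle.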
# [12] = read-out: Forkhead box O3 (FOXO3), FOXO3 (gene 2309); assay: LTEA_HepaRG_FOXO3: Life Technologies and Expression Analysis (LTEA) Assay for Forkhead box O3 (FOXO3) using HepaRG (AID 2283459); conditions: mRNA level, 48 h; actives raise or lower the signal
# Method in brief: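 Differentiated human HepaRG cells, 48 h post-plating, exposed in duplicate for 48 h in serum-free induction medium; 8-point half-log series from 100 uM in 0.5% DMSO. FOXO3 mRNA by TaqMan qRT-PCR, normalized to ACTB/GAPDH/POLR2A; bidirectional fit versus DMSO.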
# [13] = read-out: ABC Transporter (ABCB1), ABCB1 (gene 5243); assay: LTEA_HepaRG_ABCB1: Life Technologies and Expression Analysis (LTEA) Assay for ABC Transporter (ABCB1) using HepaRG (AID 2283460); conditions: mRNA level, 48 h; actives raise or lower the signal
# Method in brief: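 HepaRG cells exposed in duplicate for 48 h in serum-free induction medium to eight half-log concentrations up to 100 uM in 0.5% DMSO. ABCB1 mRNA quantified by qRT-PCR, normalised to ACTB, GAPDH and POLR2A; fitted bidirectionally versus DMSO.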
# [14] = read-out: growth arrest and DNA damage 45 (GADD45B), GADD45B (gene 4616); assay: LTEA_HepaRG_GADD45B: Life Technologies and Expression Analysis (LTEA) Assay for growth arrest and DNA damage 45 (GADD45B) using HepaRG (AID 2283461); conditions: mRNA level, 48 h; actives raise or lower the signal
# Method in brief: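 Differentiated human HepaRG cells in serum-free induction medium exposed 48 h in duplicate to eight concentrations, top 100 uM, half-log steps, 0.5% DMSO. GADD45B mRNA by TaqMan qRT-PCR, normalized to ACTB, GAPDH, POLR2A; bidirectional fit versus DMSO.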
# [15] = read-out: ABC Transporter (ABCC3), ABCC3 (gene 8714); assay: LTEA_HepaRG_ABCC3: Life Technologies and Expression Analysis (LTEA) Assay for ABC Transporter (ABCC3) using HepaRG (AID 2283462); conditions: mRNA level, 48 h; actives raise or lower the signal
# Method in brief: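 Differentiated human HepaRG cells exposed 48 h in serum-free induction medium, 0.5% DMSO vehicle, 8-point half-log series to 100 uM in duplicate. ABCC3 mRNA by qRT-PCR, normalised to ACTB, GAPDH, POLR2A; bidirectional fit vs DMSO.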
# [16] = CEETOX_H295R_DOC: CeeTox H295R High-throughput Steroidogenesis Assay for DOC (AID 2283439); conditions: actives raise or lower the signal
# Method in brief: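 Secreted DOC was quantified from H295R media by HPLC-MS/MS after 48 h chemical exposure following 48 h forskolin (10 uM) prestimulation. Values were fitted in both directions relative to DMSO, the negative control and baseline.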
# [17] = read-out: Cyclin D2 (CCND2), CCND2 (gene 894); assay: LTEA_HepaRG_CCND2: Life Technologies and Expression Analysis (LTEA) Assay for Cyclin D2 (CCND2) using HepaRG (AID 2283449); conditions: mRNA level, 48 h; actives raise or lower the signal;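 also: CCND2 transcript measured by TaqMan qRT-PCR and normalised to three housekeeping genes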
# Method in brief: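 Chemicals in 0.5% DMSO, eight half-log concentrations from 100 uM top, were applied in duplicate for 48 h to human HepaRG cells in serum-free induction medium. CCND2 mRNA by TaqMan qRT-PCR, normalised to ACTB/GAPDH/POLR2A; bidirectional fit versus DMSO.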
# [18] = CEETOX_H295R_TESTO: CeeTox H295R High-throughput Steroidogenesis Assay for Testosterone (TESTO) (AID 2283457); conditions: actives raise or lower the signal
# Method in brief: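 H295R adrenal cells, passage ≤10, exposed to chemicals for 48 h. Testosterone in medium measured by MTBE extraction and HPLC-MS/MS against a 7-point standard curve. Bidirectional fit versus DMSO; MTT viability checked in the same wells.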
# Chain of Fatty acid synthase (Homo sapiens) (P49327 whole entry, looked up): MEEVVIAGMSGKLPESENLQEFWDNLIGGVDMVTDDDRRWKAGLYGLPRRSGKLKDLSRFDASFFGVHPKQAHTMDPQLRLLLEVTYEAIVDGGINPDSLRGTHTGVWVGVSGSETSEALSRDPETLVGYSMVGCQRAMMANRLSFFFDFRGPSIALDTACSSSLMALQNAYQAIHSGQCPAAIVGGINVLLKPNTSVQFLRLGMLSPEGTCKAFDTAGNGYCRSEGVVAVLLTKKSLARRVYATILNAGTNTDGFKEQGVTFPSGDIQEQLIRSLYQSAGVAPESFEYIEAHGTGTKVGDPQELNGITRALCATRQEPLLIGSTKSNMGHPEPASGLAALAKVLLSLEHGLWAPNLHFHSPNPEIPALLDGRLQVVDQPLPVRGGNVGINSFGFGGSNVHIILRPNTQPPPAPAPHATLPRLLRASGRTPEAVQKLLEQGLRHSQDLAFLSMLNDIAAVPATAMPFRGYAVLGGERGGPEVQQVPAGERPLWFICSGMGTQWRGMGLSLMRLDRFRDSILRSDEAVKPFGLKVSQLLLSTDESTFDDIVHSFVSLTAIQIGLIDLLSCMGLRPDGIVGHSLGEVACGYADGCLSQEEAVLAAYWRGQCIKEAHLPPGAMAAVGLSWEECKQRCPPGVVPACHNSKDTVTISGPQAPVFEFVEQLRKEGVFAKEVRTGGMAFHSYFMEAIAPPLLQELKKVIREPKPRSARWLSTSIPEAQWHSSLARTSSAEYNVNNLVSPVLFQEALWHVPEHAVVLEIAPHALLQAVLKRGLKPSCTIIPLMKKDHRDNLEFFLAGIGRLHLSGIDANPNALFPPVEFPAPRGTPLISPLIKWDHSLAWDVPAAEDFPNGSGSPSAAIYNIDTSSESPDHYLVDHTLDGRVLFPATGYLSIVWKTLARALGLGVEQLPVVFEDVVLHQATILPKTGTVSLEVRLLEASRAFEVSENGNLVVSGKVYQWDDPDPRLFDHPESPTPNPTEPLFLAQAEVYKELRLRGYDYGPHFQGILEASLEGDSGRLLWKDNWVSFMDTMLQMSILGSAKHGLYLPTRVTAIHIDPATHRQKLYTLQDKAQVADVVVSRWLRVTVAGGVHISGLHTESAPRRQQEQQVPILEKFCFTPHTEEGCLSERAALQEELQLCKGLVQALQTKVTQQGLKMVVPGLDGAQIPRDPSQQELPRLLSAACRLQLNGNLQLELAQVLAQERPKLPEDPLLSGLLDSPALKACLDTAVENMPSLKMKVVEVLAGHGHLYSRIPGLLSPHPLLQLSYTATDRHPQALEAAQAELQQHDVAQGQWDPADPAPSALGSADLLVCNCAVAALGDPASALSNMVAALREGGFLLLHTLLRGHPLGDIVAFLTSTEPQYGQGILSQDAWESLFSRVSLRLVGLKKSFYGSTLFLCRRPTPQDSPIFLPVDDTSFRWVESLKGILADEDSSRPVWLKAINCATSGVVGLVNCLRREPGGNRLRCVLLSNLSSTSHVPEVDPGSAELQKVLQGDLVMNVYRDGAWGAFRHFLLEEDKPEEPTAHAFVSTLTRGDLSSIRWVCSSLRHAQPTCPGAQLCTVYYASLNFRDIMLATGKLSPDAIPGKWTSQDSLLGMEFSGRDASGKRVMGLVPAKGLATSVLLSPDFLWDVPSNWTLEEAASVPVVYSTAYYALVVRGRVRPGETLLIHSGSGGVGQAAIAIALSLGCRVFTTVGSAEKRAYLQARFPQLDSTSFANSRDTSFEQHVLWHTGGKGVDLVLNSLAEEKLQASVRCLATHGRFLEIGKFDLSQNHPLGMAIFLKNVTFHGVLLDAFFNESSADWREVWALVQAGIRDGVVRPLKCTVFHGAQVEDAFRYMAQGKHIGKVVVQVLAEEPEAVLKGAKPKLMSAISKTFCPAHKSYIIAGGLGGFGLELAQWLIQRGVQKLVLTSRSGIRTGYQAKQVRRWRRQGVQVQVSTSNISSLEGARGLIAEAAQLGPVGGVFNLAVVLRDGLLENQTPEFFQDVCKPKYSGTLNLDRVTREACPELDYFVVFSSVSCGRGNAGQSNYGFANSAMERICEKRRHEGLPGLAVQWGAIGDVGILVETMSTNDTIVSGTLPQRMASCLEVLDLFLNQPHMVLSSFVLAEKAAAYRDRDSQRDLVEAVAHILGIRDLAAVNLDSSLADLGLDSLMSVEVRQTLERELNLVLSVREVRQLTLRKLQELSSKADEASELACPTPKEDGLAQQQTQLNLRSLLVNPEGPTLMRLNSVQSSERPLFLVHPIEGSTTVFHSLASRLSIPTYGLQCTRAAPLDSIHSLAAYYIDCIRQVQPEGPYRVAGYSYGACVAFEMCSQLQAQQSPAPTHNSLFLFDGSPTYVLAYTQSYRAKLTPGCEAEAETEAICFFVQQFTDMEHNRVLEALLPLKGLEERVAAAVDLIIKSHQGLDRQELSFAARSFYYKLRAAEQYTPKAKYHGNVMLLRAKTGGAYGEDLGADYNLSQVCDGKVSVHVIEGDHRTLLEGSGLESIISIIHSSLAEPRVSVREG
smiles,measurement,setting,value
CC(C)=CCCC(C)=CC=O,outcome,[1],inactive
same,outcome,[2],inactive
same,outcome,[3],inactive
same,outcome,[4],inactive
same,outcome,[5],inactive
same,outcome,[6],inactive
same,outcome,[7],inactive
same,AC50,[8],63.9 µM (active)
same,outcome,[9],inactive
same,outcome,[10],inactive
same,outcome,[11],inactive
same,outcome,[12],inactive
same,outcome,[13],inactive
same,outcome,[14],inactive
same,outcome,[15],inactive
CCOC(=O)c1ccc(C2CCC(NC[C@H](O)COc3ccc(O)c(NS(C)(=O)=O)c3)CC2)cc1 (stereo partly drawn),AC50,[16],2.84 µM (active)
same,AC50,[1],2.61 µM (active)
same,outcome,[2],inactive
same,outcome,[3],inactive
same,outcome,[17],inactive
same,outcome,[4],inactive
same,outcome,[5],inactive
same,outcome,[6],inactive
same,outcome,[7],inactive
same,AC50,[8],73.3 µM (active)
same,outcome,[9],inactive
same,outcome,[11],inactive
same,AC50,[12],8.31 µM (active)
same,outcome,[13],inactive
same,outcome,[14],inactive
same,outcome,[15],inactive
CC(C)c1cccc(C(C)C)c1N1C(=O)c2ccc(O)cc2C1=O,AC50,[16],16.7 µM (active)
same,AC50,[1],86.5 µM (active)
same,outcome,[2],inactive
same,AC50,[3],82.1 µM (active)
same,outcome,[17],inactive
same,outcome,[4],inactive
same,outcome,[6],inactive
same,AC50,[7],84.1 µM (active)
same,AC50,[8],63.1 µM (active)
same,outcome,[9],inactive
same,outcome,[11],inactive
same,AC50,[12],80.4 µM (active)
same,AC50,[13],23.9 µM (active)
same,outcome,[14],inactive
same,AC50,[15],84.3 µM (active)
O=C(O)c1cccc(N(Cc2cccnc2)c2ccc(OC(F)F)c(OC(F)F)c2)c1,outcome,[1],inactive
same,outcome,[2],inactive
same,AC50,[3],81.3 µM (active)
same,AC50,[17],0.00643 µM (active)
same,outcome,[4],inactive
same,outcome,[5],inactive
same,outcome,[6],inactive
same,outcome,[7],inactive
same,AC50,[8],50 µM (active)
same,outcome,[9],inactive
same,outcome,[10],inactive
same,outcome,[18],inactive
same,outcome,[11],inactive
same,outcome,[12],inactive
same,AC50,[13],50 µM (active)
same,outcome,[14],inactive
same,outcome,[15],inactive
